LMP1 NFkB inh – reduces LMP1-driven NF-kappaB luciferase signal; LMP1-induced NF-kappaB luciferase reporter cells, luminescence; inhibition, % at 12.5 µM; 0.69% of 350,000 active; AID 504558; in the data active = inhibition above about 41%
Peg3 prom inh – inhibitors of Peg3 promoter; HeLa PEG-Prom luciferase reporter, luminescence, overnight; inhibition, % at 20 µM; 1.7% of 360,000 active;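 active = inhibition of at least 50% at 20 µM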
HIF-2a block – HIF-2a inhibition; inhibition, % at 18.8 µM; 0.72% of 360,000 active; 786-0 RCC cells HIF-2a reporter, luciferase luminescence, overnight; AID 624352;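 active = inhibition of the luminescence signal of 40% or more relative to plate controls, in a single-dose primary screen at 18.75 µM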
PAX8 reporter – lowers PAX8-driven luciferase in RMG-I cells; RMG-I TPO-luciferase reporter, SteadyGlo, 24 h; inhibition, % at 12.6 µM; 1.2% of 360,000 active; AID 652154;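 active = mean replicate inhibition at least 60% with every replicate also reaching 60%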;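 also: luciferase light reporting Pax8 driven TPO promoter activity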
Shn3 inh set2 – reduces Shn3 3'UTR luciferase signal in osteoblasts | Clone20 osteoblast Shn3 3'UTR firefly luciferase, 24 h | 0.52% of 360,000 active | inhibition, % at 12.5 µM;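 active = mean inhibition of at least 75% with every replicate also reaching 75%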
TRPM1 prom inh – inhibitors of MITF-driven TRPM1 promoter in melanoma cells; inhibition, % at 12.5 µM; 0.83% of 330,000 active; SK-MEL-5 TRPM1 promoter luciferase, 24 h;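 active = mean inhibition across replicates of 60% or more, whatever share of single replicates reaches that level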
Mdm2 MdmX conf – Mdm2/MdmX (human) interaction inhibition, confirmed | shares compounds with HIF-2a block | AID 504601 | SaOS-2 split-luciferase Mdm2/MdmX complementation, luminescence | 99% of 740 active | inhibition, % at 8 µM;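 active = mean inhibition of the luminescence signal across two replicates at or above 26 percent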
Target sequence (O15151 whole entry, looked up): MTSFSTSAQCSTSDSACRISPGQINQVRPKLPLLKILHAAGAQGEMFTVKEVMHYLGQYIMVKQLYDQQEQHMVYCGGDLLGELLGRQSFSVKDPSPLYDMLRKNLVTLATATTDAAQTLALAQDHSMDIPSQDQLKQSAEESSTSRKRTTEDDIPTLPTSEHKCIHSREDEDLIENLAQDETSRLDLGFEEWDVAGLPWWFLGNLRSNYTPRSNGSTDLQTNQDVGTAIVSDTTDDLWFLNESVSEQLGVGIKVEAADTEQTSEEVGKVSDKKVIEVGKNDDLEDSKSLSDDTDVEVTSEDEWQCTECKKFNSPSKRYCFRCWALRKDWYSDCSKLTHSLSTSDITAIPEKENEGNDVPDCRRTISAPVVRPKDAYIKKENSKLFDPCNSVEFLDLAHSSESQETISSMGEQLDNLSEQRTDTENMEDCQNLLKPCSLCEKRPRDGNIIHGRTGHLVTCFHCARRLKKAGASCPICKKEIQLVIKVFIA
Target sequence (Q00987 whole entry, looked up): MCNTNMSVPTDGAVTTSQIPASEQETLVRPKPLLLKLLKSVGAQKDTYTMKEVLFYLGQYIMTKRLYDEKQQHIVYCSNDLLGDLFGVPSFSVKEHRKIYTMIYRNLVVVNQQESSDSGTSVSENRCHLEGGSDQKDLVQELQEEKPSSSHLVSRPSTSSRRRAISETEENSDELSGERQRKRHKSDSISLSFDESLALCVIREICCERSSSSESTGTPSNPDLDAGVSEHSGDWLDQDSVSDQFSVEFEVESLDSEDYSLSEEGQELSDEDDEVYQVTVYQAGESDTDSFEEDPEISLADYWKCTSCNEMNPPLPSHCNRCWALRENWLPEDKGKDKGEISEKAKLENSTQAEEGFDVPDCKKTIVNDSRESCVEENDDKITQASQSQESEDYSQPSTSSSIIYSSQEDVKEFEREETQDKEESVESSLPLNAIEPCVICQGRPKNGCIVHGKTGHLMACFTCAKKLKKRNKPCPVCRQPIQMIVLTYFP
HIF-2a inh conf – confirmation of HIF-2a inhibitors | shares compounds with HIF-2a block | 786-0 RCC cells, HIF-2a luciferase reporter luminescence, overnight | inhibition, % at 18.8 µM | 56% of 1,800 active | AID 651580;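 active = mean inhibition across four replicates of at least 40 percent at the single tested concentration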
HIF-1a cs – HIF-1a inhibition counter-screen for HIF-2a hits; shares compounds with HIF-2a block; MiaPaCa-2 HIF-1a luciferase reporter, desferoxamine, overnight; inhibition, % at 18.8 µM; 72% of 1,800 active; AID 651589;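 active = mean inhibition of the reporter signal across four replicates at the single tested dose of 50% or more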
Large screens that a line does not name were inactive (follow-up assays come after a bar, where shown). Most compounds without a hit are left out; they make up all but 2.8% or so of the library.

COc1cc(/C=C/C(=O)c2ccc3c(c2)OCO3)cc(OC)c1OC	HIF-2a block 44 (no result: PAX8 reporter) | HIF-2a inh conf inactive | HIF-1a cs 103
Nc1c(N2CCOCC2)cc(Cl)c2nonc12	none (no result: PAX8 reporter)
Cc1ccc(C(=O)N/C(=C\c2ccc(-c3ccc(Cl)cc3)o2)C(=O)NCCCN(C)C)cc1	Peg3 prom inh 103, TRPM1 prom inh 86 | Mdm2 MdmX conf 103
O=C(c1cccc(F)c1)N1CC(=O)N2[C@@H](CO)[C@H](c3ccc(/C=C/c4ccccc4)cc3)[C@@H]2C1	none (no result: LMP1 NFkB inh, Peg3 prom inh, HIF-2a block, Shn3 inh set2, TRPM1 prom inh)
C[C@H]1CCCCO[C@@H](CN(C)C(=O)c2ccccc2)[C@@H](C)CN([C@@H](C)CO)C(=O)c2cc(NS(C)(=O)=O)ccc2O1	none (no result: LMP1 NFkB inh, Peg3 prom inh, HIF-2a block, Shn3 inh set2, TRPM1 prom inh)
CCOC(=O)CNC(=O)CSc1nnc(NC(=O)c2ccc3c(c2)OCO3)s1	none
CCN(CC)S(=O)(=O)c1cc([N+](=O)[O-])ccc1NNC(=O)Nc1ccc(Cl)c(Cl)c1	LMP1 NFkB inh 45.7, PAX8 reporter 88.7 (no result: Shn3 inh set2) | Mdm2 MdmX conf 93.7
CC(C)NC(=O)N[C@H]1CC[C@@H](CC(=O)NCc2ccc(Oc3ccccc3)cc2)O[C@H]1CO	none (no result: LMP1 NFkB inh, Peg3 prom inh, HIF-2a block, Shn3 inh set2, TRPM1 prom inh)
O=C(CCCc1ccccc1)Nc1cccc(C(=O)O)c1	LMP1 NFkB inh 46.2, HIF-2a block 54.5, TRPM1 prom inh 69.7 | HIF-2a inh conf 58.9 | HIF-1a cs inactive
FC(F)(F)c1ccccc1Cc1c(-c2ccco2)nc2ccc(Cl)cn12	HIF-2a block 37 (no result: LMP1 NFkB inh, TRPM1 prom inh) | HIF-2a inh conf inactive | HIF-1a cs 64
Cc1cc(Cl)n2nc(C)c(-c3ccc(Cl)cc3)c2n1	Peg3 prom inh 104, HIF-2a block 66, PAX8 reporter 81 | HIF-2a inh conf inactive | HIF-1a cs 100
C=CCN1C(=O)N/C(=C/c2ccc(C)o2)C1=O	HIF-2a block 40 | HIF-2a inh conf inactive | HIF-1a cs inactive
Cc1noc(C)c1S(=O)(=O)N(C)C[C@@H]1Oc2ccc(NC(=O)C3CC3)cc2CC(=O)N([C@@H](C)CO)C[C@H]1C	none (no result: LMP1 NFkB inh, Peg3 prom inh, HIF-2a block, Shn3 inh set2, TRPM1 prom inh)
O=S(=O)(/C=C/c1ccccc1)N1CCc2ccccc2C1	none
COc1ccc(S(=O)(=O)N[C@H]2C=C[C@H](CC(=O)O)O[C@H]2CO)cc1	none (no result: LMP1 NFkB inh, Peg3 prom inh, HIF-2a block, Shn3 inh set2, TRPM1 prom inh)
CC[C@]1(C(=O)OC)[C@H]2C(=O)N(Cc3ccccc3)C(=O)[C@H]2[C@H]2CN=C(SCc3ccc(C)cc3)N21	none | Mdm2 MdmX conf 97
COC(=O)c1cc2c(s1)-c1ccccc1OC2	none
CCOC(=O)c1ccc(NC(=O)c2nc[nH]c2C(=O)NC)cc1	none
COc1cc(-c2noc(C)c2-c2ccc3[nH]ccc3c2)cc(OC)c1OC	none (no result: PAX8 reporter)
Cc1ccc2nc(NC(=O)CCCC(=O)O)sc2c1	HIF-2a block 83, TRPM1 prom inh 79 | HIF-2a inh conf 95 | HIF-1a cs 90
COc1ccc(C2=NN(C(=O)COC(=O)c3ccc(S(C)(=O)=O)c([N+](=O)[O-])c3)C(c3ccco3)C2)cc1 (stereo not given)	Peg3 prom inh 94, HIF-2a block 61, TRPM1 prom inh 81 | Mdm2 MdmX conf 103 | HIF-2a inh conf inactive | HIF-1a cs 103
COC(=O)c1cc(=O)n(CCc2ccc(OC)c(OC)c2)c(=Nc2ccc(F)c(Cl)c2)s1	Peg3 prom inh 99.0, HIF-2a block 74.9 | HIF-2a inh conf inactive | HIF-1a cs 96.3
C=C(C(=O)c1ccccc1)C(c1ccccc1)C(C)C(=O)c1ccccc1 (stereo not given)	HIF-2a block 81 | HIF-2a inh conf 45 | HIF-1a cs 96
COc1ccc(Cn2c(SCc3cc(C)ccc3C)nc3cc(OC)c(OC)cc3c2=N)cc1	LMP1 NFkB inh inconclusive, Peg3 prom inh 104, HIF-2a block 95, Shn3 inh set2 96, TRPM1 prom inh 89 (no result: PAX8 reporter) | Mdm2 MdmX conf 103 | HIF-2a inh conf inactive | HIF-1a cs 107
O=[N+]([O-])c1cc(S(=O)(=O)N2CCCCCC2)ccc1F	Peg3 prom inh 102, HIF-2a block 94, TRPM1 prom inh 93 | HIF-2a inh conf 87 | HIF-1a cs 105
CCCCCCCCCCOC(=O)Cn1c(COc2ccc(Cl)cc2)[n+](C)c2ccccc21	Peg3 prom inh 98, Shn3 inh set2 96 | Mdm2 MdmX conf 103
COc1ccc2c(c1)-c1c(ssc1=S)C(C)(C)N2	LMP1 NFkB inh 45 (no result: PAX8 reporter) | Mdm2 MdmX conf 95
C[C@H](NC(=O)C[C@H]1C[C@H]2c3cc(NC(=O)c4cccnc4)ccc3O[C@H]2[C@@H](CO)O1)c1ccccc1	none (no result: LMP1 NFkB inh, Peg3 prom inh, HIF-2a block, Shn3 inh set2, TRPM1 prom inh)
CCc1ccc(/C=C2/SC(=S)N(CCCC(=O)Nc3ccccc3C(=O)O)C2=O)cc1	none
C=CCN1C(=O)[C@]2(O[C@H](CCO)[C@@H]([Si](C)(C)c3ccc(OC)cc3)[C@@H]2C)c2cc(N3CCOC3=O)ccc21	none (no result: LMP1 NFkB inh, Peg3 prom inh, HIF-2a block, Shn3 inh set2, TRPM1 prom inh)
O=C(Cn1ncc(Cl)c(Cl)c1=O)N1CCOCC1	Peg3 prom inh 97, HIF-2a block 84, TRPM1 prom inh 98 | HIF-2a inh conf inactive | HIF-1a cs 106
C[C@@H]1CCCCO[C@H](CN(C)C(=O)Nc2cccc3ccccc23)[C@@H](C)CN([C@@H](C)CO)C(=O)c2cc(NC(=O)c3ccncc3)ccc2O1	none (no result: LMP1 NFkB inh, Peg3 prom inh, HIF-2a block, Shn3 inh set2, TRPM1 prom inh)
COc1cc(/C=C/C(=O)c2ccc(C)cc2)ccc1OCC#N	Peg3 prom inh 103, HIF-2a block 86 | HIF-2a inh conf inactive | HIF-1a cs 102
O=C(C[C@@H]1CC[C@@H](NC(=O)c2cnccn2)[C@@H](CO)O1)NCc1ccccc1F	none (no result: LMP1 NFkB inh, Peg3 prom inh, HIF-2a block, Shn3 inh set2, TRPM1 prom inh)
COc1ccccc1NC(=O)N[C@@H]1C=C[C@H](CC(=O)N2CCC(Cc3ccccc3)CC2)O[C@H]1CO	none (no result: LMP1 NFkB inh, Peg3 prom inh, HIF-2a block, Shn3 inh set2, TRPM1 prom inh)
CCOc1ccc(/C=C2/C(=O)N(c3ccc(OC)cc3)C(=S)N2CC(=O)OC)cc1OCC	none (no result: PAX8 reporter)
O=[N+]([O-])c1cccnc1S(=O)(=O)c1ccccc1	Peg3 prom inh 82, HIF-2a block 55, PAX8 reporter 110, Shn3 inh set2 98 | Mdm2 MdmX conf 102 | HIF-2a inh conf inactive | HIF-1a cs inactive

High-throughput results (PubChem BioAssay)
